# Source: PubChem BioAssay AID488890 (Southern Research Specialized Biocontainment Screening …, 2010)
# Screen size: about 320,000 compounds; about 1,300 (0.41%) were called active. Another 3% or so got no clear call; they are omitted. No rule for the calls is given here. A selection follows. Measured potencies and affinities stand elsewhere.
# Test: growth inhibition of non-replicating M. tuberculosis (AID 488890);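 also: plate controls were DMSO cells for no effect and high antibiotic wells for full effect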
# Conditions: Mycobacterium tuberculosis non-replicating, at 25 µM, stronger effect = higher value
row,Compound,inhibition [%]
1,CC(=O)Oc1ccc(S(=O)(=O)c2ccc(OC(C)=O)cc2)cc1,-5.93
2,Cc1ccc(S(=O)(=O)Nc2ccc3c(c2)C(=O)N([C@H](C)CO)C[C@H](C)[C@@H](CN(C)C(=O)Nc2ccc(C(F)(F)F)cc2)O3)cc1,46.2
3,COc1cccc(-c2nn(-c3ccccc3)cc2CN(C)Cc2ccno2)c1,2.32
4,S=c1[nH]nc(Cc2ccc(Cl)cc2)n1-c1ccc2c(c1)OCCO2,-2
5,O=C(NC(=S)Nc1ccc(S(=O)(=O)Nc2nccs2)cc1)C1CC1,23.6
6,O=C(Nc1ccc(S(=O)(=O)Nc2nccs2)cc1)C1CCCCC1,60.2
7,Cc1ccc(C(=O)NC(=S)NNC(=O)CC#N)cc1,39.8
8,Cc1ccc(C(=O)NNC(=O)c2ccc(C)cc2)cc1,-1.12
9,Cc1cc(C(=O)N2CCN(c3ncccn3)CC2)nn1C,-1.81
10,COc1cccc(/C=C/C(=O)OCCN2C(=O)c3ccccc3C2=O)c1,24.5
11,CC1(C)C(=O)OC(c2cccc([N+](=O)[O-])c2)C2(CCCCC2)C1=O (configuration not stated),12.6
12,COc1ccc(C2(CNC(=O)c3ccccc3)CCOCC2)cc1,-1.08
13,CC(=O)c1ccc(NC(=O)c2ccccc2-c2ccccc2C(=O)O)cc1,78.9
14,COC(=O)c1ccc(NC(=O)c2ccccc2-c2ccccc2C(=O)O)cc1,65.6
15,COC(=O)C[C@H](NC(=O)Cn1cnc2c(SC)nc(N)nc21)C(=O)OC,-10.4
16,CC(=O)c1ccc(NC(=O)CNC2CCCCC2)cc1,-1.52
17,CCC/C(O)=C1\C(=O)CC(C)(C)CC1=Nc1ccccc1O,2.5
18,Cc1c(N=c2c(=O)c3ccccc3c2=O)c(=O)n(-c2ccccc2)n1C,-4.23
19,CC1c2[nH]c3ccccc3c2C[C@H]2C(=O)N(CCCN(C)C)CC(=O)N12 (some centres not stated),-5.98
20,Cc1ccc(C(=O)Nc2ccc(NC(=O)c3ccc(C)o3)cc2)o1,0.92
21,Cc1ccc(C(=O)CCNc2ccccc2)o1,-1.75
22,Cc1ccc(NC(=O)COC(=O)c2cc(=O)c3ccccc3o2)c(Br)c1,6.59
23,Cc1cc(/C=C2\SC(=S)NC2=O)c(C)n1C1CC1,43.8
24,CCN1C(=O)C(=Cc2cc(C)n(C3CC3)c2C)C(=O)N(CC)C1=S,69.5

row,Compound,inhibition [%]
1,CCCS(=O)(=O)C/C(N)=N/OC(=O)c1ccc(Cl)cc1,3.52
2,COc1ccc(NC(=O)CN(C)CC(=O)Nc2ccccc2SC)cc1,-4.75
3,O=C(Nc1nc2c(F)cc(F)cc2s1)c1ccco1,36.2
4,Cc1onc(-c2ccccc2)c1C(=O)Nc1nc(-c2cc(F)ccc2F)cs1,-10.6
5,COCC(=O)Nc1nc2ccc(C)cc2s1,49
6,CCOCC(=O)Nc1nc2ccc(OCC)cc2s1,80
7,O=C(NNc1nc2c(F)cc(F)cc2s1)c1ccccc1,-1.93
8,O=C(Nc1nc(-c2cc(F)ccc2F)cs1)C1=COCCO1,22.8
9,Cc1csc(NC(=O)c2cnccn2)n1,16.7
10,Cc1ccc(C)c(-c2csc(NC(=O)c3c(C)noc3C)n2)c1,-15
11,CC(C)Cc1ccc(CN2CCCC(NC(=O)CCN3CCOCC3)C2)cc1 (configuration not stated),34.5
12,CCS(=O)(=O)N1CCC(C(=O)Oc2ccc(C(=O)OC)cc2)CC1,4.94
13,O=C(Nc1nc2ccc(F)cc2s1)Oc1ccccc1,6.26
14,Cc1ccc2nc(NC(=O)COC(=O)c3ccccn3)sc2c1,76.5
15,Cc1cnc(NC(=O)c2ccncc2)s1,-17.1
16,Cc1ccc2nc(NC(=O)c3ccccc3F)sc2c1,2.6
17,CSc1ncccc1C(=O)Nc1ncc(C)s1,13.3
18,O=C(Nc1nc2ccc(F)cc2s1)c1cccs1,33.5
19,CCc1ccc(C(=O)NNc2cc(Cl)cc(Cl)c2)cc1,67.2
20,CN(C)c1ccc(NC(=O)CCCCCn2nnc3ccccc3c2=O)cc1,2.13
21,O=[N+]([O-])c1cccc(-c2nnc(-c3ccccc3F)o2)c1,35.9
22,O=[N+]([O-])c1cccc(-c2nnc(-c3ccccc3)o2)c1,75.3
23,Cc1ccc(C(=O)Nc2ccc(C(=O)N/N=C/c3ccc(C)o3)cc2)cc1,9.26
24,Cc1cccc(NC(=O)CCNS(=O)(=O)c2ccc(Cl)cc2)c1,-5.22

row,Compound,inhibition [%]
1,CCOC(=O)C1(Cc2ccc(OC)cc2)CCN(C(=O)CN2CCOC2=O)CC1,-7.21
2,CN(C)S(=O)(=O)c1ccc(C(=O)OCCc2ccccc2)cc1,42.9
3,CN(C)S(=O)(=O)c1ccc(Oc2ccccc2)cc1,27.6
4,COc1cc(/C=N/Nc2ccc(Cl)c(C(=O)O)c2)ccc1OC(=O)c1ccc(F)cc1,52.6
5,O=C(NC(NNc1ccc([N+](=O)[O-])cc1)(C(F)(F)F)C(F)(F)F)c1ccc(F)cc1,29.8
6,CC(C)c1ccc2[nH]c3c(c2c1)CCCC3=O,6.88
7,O=C(NN=C1CCCCCC1)c1ccncc1,70.4
8,O=C(N/N=C1\CCCc2c1[nH]c1ccc([N+](=O)[O-])cc21)c1ccncc1,-12.5
9,Nc1ccc(C(=O)N/N=C2\CCCc3c2[nH]c2ccccc32)cc1,19.8
10,CC1=C(/C=C/C(=O)O)C(C)(C)CCC1,13.1
11,CC1=C(/C=C/C(C)=C/C=C/C(C)=C/C(=O)O)C(C)(C)CCC1,15.6
12,CC(/C=C/c1ccc2c(c1)OCO2)=N\NC(=O)c1cccc([N+](=O)[O-])c1,68.6
13,C/C(=N\NC(=O)c1cccc([N+](=O)[O-])c1)c1ccncc1,8.18
14,COc1cc(NC(=O)CN2CCN(c3ccccc3)CC2)c(C)cc1[N+](=O)[O-],-14
15,O=C1C(c2ccccc2)=C(N2CC2)c2ccccc21,15.4
16,Nc1c(C(=O)c2ccccc2)sc2c1c(=O)[nH]c(=O)n2-c1ccccc1,6.25
17,CCOC(=O)c1nn(-c2cccc(Cl)c2)c2nc(Nc3ccccc3)cc(=O)n12,63.6
18,CCOC(=O)c1nn(-c2ccc(F)cc2)c2nc(Nc3ccccc3)cc(=O)n12,75.5
19,Cc1cc(C(=O)N2CCCC(N3CCN(c4ccccc4C)CC3)C2)n(C)n1 (configuration not stated),8.85
20,CCN1CCN(C2CC(=O)NC2=O)CC1 (configuration not stated),-2.18
21,Cc1ccc(NC(=O)C2CCN(C(=O)N3CCOc4ccccc43)CC2)cc1,25.7
22,Oc1ccc(Br)cc1CN1CCCCCCC1,8.51
23,Oc1ccc2ccccc2c1CN1CCCC1,21.4
24,O=C(NC1CCCCC1)C1CCCN(S(=O)(=O)c2cccc3cccnc23)C1 (configuration not stated),-8.57
